Compound activity (PubChem BioAssay)
Shown is part of a subset that was picked to be rich in hits.
SARS PLpro yeast – SARS-CoV PLP inhibition in yeast; 330,000 compounds, 0.19% hits; Potency, µM (top dose mostly 32.9 µM), hits mostly activators; S. cerevisiae expressing SARS-CoV PLpro, growth rescue; calls by dose curve; further: nearly all actives have a fitted effect of over 55% in size
AmpC inh detg – blocks E. coli AmpC beta-lactamase in detergent assay; AmpC hydrolysis of nitrocefin, absorbance 480 nm, 0.01% Triton; Potency, µM (doses to about 114 µM), actives largely listed as inhibitors; 370,000 compounds, 0.041% hits; AID 485294; further: nearly all actives have a fitted effect of over 25% in size
Target sequence (P00811 whole entry, looked up): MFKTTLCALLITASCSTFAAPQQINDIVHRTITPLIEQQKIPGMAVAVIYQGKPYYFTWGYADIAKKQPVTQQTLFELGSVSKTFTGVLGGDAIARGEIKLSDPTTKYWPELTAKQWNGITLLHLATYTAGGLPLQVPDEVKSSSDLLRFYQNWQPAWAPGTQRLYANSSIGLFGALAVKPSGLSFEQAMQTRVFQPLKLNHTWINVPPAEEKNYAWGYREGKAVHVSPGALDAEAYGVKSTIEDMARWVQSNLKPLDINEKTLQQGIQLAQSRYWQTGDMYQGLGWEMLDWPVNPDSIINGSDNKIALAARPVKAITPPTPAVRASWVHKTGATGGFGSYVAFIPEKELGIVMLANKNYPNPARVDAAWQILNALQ
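20 mM phosphate pH 7.0 + 0.01% (detergent screen) or 0.0001% Triton X-100; 5.3 nM AmpC reagent; cpd preinc 15 min RT; nitrocefin (800 uM stock) to start; A480 q20 s × 4 min; Activity was normalised to no-enzyme and no-compound control wells.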
Shiga inhibitor – inhibitors of Shiga toxin in Vero cells; Vero cells, Shiga toxin protein synthesis inhibition reporter; 290,000 compounds, 9.2% hits; AID 2315; inhibition, % at 38.7 µM; in the data active means inhibition mostly above about 28%, no sharp cut-off; inactive means mostly below about 43%
Cycloheximide cs – affects cycloheximide protein synthesis inhibition readout, counter-screen; cell reporter, cycloheximide protein synthesis inhibition counterscreen; 300,000 compounds, 12% hits; max response, %; in the data active means max response mostly above about 13%, no sharp cut-off; inactive means mostly below about 14%; further: read at 38.3 µM for the half of the compounds with a filed dose
AmpC inh no detg – AmpC beta-lactamase inhibition without detergent; Potency, µM (doses to about 57.1 µM), most hits filed as inhibitors; 330,000 compounds, 0.52% hits; AmpC nitrocefin hydrolysis, absorbance 480 nm, 0.0001% Triton; further: nearly all actives have a fitted effect of over 20% in size
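20 mM phosphate pH 7.0 + 0.01% (detergent screen) or 0.0001% Triton X-100; 5.3 nM AmpC reagent; cpd preinc 15 min RT; nitrocefin (800 uM stock) to start; A480 q20 s × 4 min; Activity was normalised to no-enzyme and no-compound control wells.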
AMA1-RON2 inh – inhibitors of Plasmodium falciparum AMA1-RON2 interaction; AlphaScreen AMA1-biotinylated RON2 peptide binding; Potency, µM (top dose mostly 58.2 µM), actives largely listed as inhibitors; 360,000 compounds, 0.2% hits; AID 720542; further: nearly all actives have a fitted effect of over 45% in size
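AMA1 (3D7) with his tag at 25 nM final met compounds first, then biotinylated RON2 peptide at 25 nM; detection used donor plus acceptor beads, 10 µg/mL apiece, read by AlphaScreen after 30 min at room temperature.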
Hits are given with their value; – = inactive; ? = inconclusive; · = no result shown; + = active, no number; [ ] = dose if it differs, or a comment. Unless noted, the call rests on the fitted dose curve; in most records, active means well fitted curve in the direction sought with a large enough effect; inconclusive means small, poorly fitted or top-dose-only effect, or another doubt; inactive means no such curve, though single readings can be large; an effect the other way counts as inactive or inconclusive.

SMILES	SARS PLpro yeast	AmpC inh detg	Shiga inhibitor	Cycloheximide cs	AmpC inh no detg	AMA1-RON2 inh
Cc1ccccc1NC(=O)Nc1nc2ccc(S(C)(=O)=O)cc2s1	–	–	+	–	–	–
COc1ccc(NC(=O)Nc2ccc(Br)cn2)cc1OC	–	–	–	–	–	–
O=C(Nc1nnc(S(=O)(=O)N2CCOCC2)s1)c1ccccc1	–	–	–	11	–	–
COc1cc(CNC(=O)c2ccc3c(c2)N(C)C(=O)C2CCCCN32)cc(OC)c1OC (centres undefined)	·	–	·	·	·	·
Clc1ccccc1-c1nnc(-c2ccc3c(c2)OCO3)o1	–	–	93	29	–	–
CC1CCCCC1NC(=S)NC(=O)c1ccccc1Cl (centres undefined)	?	·	·	·	–	–
COC(=O)c1ccc(/C=N/Nc2nc(-c3ccccc3)cs2)cc1	–	–	–	–	–	–
O=C(Nc1cccc(-c2nc3ccccc3s2)c1)c1cc(=O)c2ccccc2o1	–	–	31	–	–	–
CC1CCCCN1C(=O)CN1CCSc2ccccc21 (centres undefined)	·	–	·	·	·	·
O=C(NCCc1ccccc1)c1ccccc1NC(=O)C1CCCO1 (centres undefined)	–	–	67	30	–	–
CS(=O)(=O)c1ccc(NCCc2ccc(S(N)(=O)=O)cc2)c([N+](=O)[O-])c1	–	–	–	–	–	–
c1coc(CNc2nc(-c3cccs3)cs2)c1	–	–	89.7	33.2	–	–
CC1CCCN(C(=O)NC(=O)c2ccc(Cl)cc2)C1 (centres undefined)	–	–	–	–	–	–
O=C(CNC(=O)c1ccccc1)OCc1nc2ccccc2s1	–	–	49	42	–	–
CCS(=O)(=O)c1ccc2c(c1)N(S(C)(=O)=O)CC(C(=O)NCCOC)O2 (centres undefined)	–	–	–	–	–	–
O=C(Cc1ccc(F)cc1)N/N=C/c1ccccn1	–	?	–	–	–	–
c1ccc(CSc2nnc(-c3ccncc3)o2)cc1	–	–	85	35	–	–
Cc1ccc(C(=O)OCC(=O)NC2CCCCC2)s1	–	–	94.5	34.3	–	–
CCOC(=O)c1csc(COc2ccc(OC)cc2)n1	–	–	122	61	–	–
O=C(COc1cccc2cccnc12)N1CCc2ccccc21	–	–	63.1	18.4	–	–
O=C(CCC1CCCN(C(=O)c2ccoc2)C1)NCc1ccccc1F (centres undefined)	–	–	–	–	–	–
CC(=O)Nc1nc(-c2ccc(Br)s2)cs1	–	–	63	25	–	–
CCCN1CCN(C(=O)CCS(=O)(=O)c2cc3c(cc2Cl)NC(=O)CO3)CC1	–	–	–	–	–	–
CC1(C)CC(=O)c2sc(NC(=O)c3cccs3)nc2C1	–	–	–	15.7	–	–
COc1cc(C2CC(=O)Oc3c(C(CCN4CCN(c5ccccc5)CC4)c4ccc(N(C)C)cc4)c(OC)cc(OC)c32)cc(OC)c1OC (centres undefined)	–	–	–	–	–	14µM
SMILES	SARS PLpro yeast	AmpC inh detg	Shiga inhibitor	Cycloheximide cs	AmpC inh no detg	AMA1-RON2 inh
CC1CCCCC1NC(=S)Nc1ccc(Cl)cc1Cl (centres undefined)	–	–	31	–	–[2.29 µM]	–
COc1ccc(C2CC(=O)Oc3c(C(CCN4CCCCC4)c4ccc(N(C)C)cc4)c(OC)cc(OC)c32)cc1 (centres undefined)	–	–	–	–	–	?
COC(C[C@H]1O[C@@H]1[C@H](O)[C@H](C)OCc1ccccc1)OC	·	·	·	·	·	–
CCC(=O)Nc1cc2c(cc1Cl)-c1ccccc1C2	·	·	·	·	·	–
CCc1ccc(CNC(=O)C2CCN(c3nn4cc(-c5ccc(OC)cc5)nc4s3)CC2)cc1	·	–	·	·	·	·
CCOC(=O)N1CCN(C(=O)c2ccc(OCC)cc2)CC1	–	–	–	–	–	–
CN(CC(=O)Nc1ccc(Cl)c(Cl)c1)C(=O)CN1C(=O)NC2(CCCC2)C1=O	–	–	·	·	–	–
Cc1cc(C)c(C(=O)Nc2ccc3c(c2)OCCO3)c(C)c1	·	·	·	·	·	–
Cc1nnc(Sc2cc(C(=O)NCc3ccco3)c3ccccc3n2)s1	–	–	–	35	–	–
Cc1cccc(NC(=O)N2CCc3ccccc3C2)c1C	–	?	39	29	–	–
CCOC(=O)C1CCN(C(=O)Cn2ncc3c4ccccc4n(C)c3c2=O)CC1	·	–	·	·	·	·
CC(=O)c1ccc(COC(=O)Cc2ccc([N+](=O)[O-])cc2)cc1	–	–	–	–	–	–
Cc1cc(=O)c2cc(C(=O)c3ccccc3)ccc2[nH]1	–	–	–	9.4	–	–
O=C(Nc1ccccc1)N(C1=NCCCCS1)c1ccccc1	–	–	–	24	–	–
CC(C)CCn1c(CN2CCN(Cc3ccccc3)CC2)nc2c1c(=O)n(C)c(=O)n2C	–	?	–	–	–	–
O=[N+]([O-])c1ccc(Sc2ccccn2)nc1	–	–	–	–	–	–
CC[n+]1ccc(C[n+]2ccccc2)c2ccccc21	–	32µM	–	–	?	–[11.6 µM]
O=C(/C=C/c1ccccc1Cl)NNC(=O)c1ccncc1	–	–	·	·	–	–
c1ccc(-c2noc(CC3CCCCC3)n2)nc1	–	–	82	50	–	–
O=C(Nc1ccc(Br)cc1)c1cccnc1N1CCOCC1	–	–	–	–	–	–
COC(=O)Cc1c(C)c2ccc(OCC(=O)N3CCCC(C)C3)c(C)c2oc1=O (centres undefined)	–	?	–	–	–	–
C#CCNc1ccc([N+](=O)[O-])cc1	–	–	–	16	–	–
Cc1cc(CNC(=O)c2cccc3c2C(=O)c2ccc(-c4ccc(F)cc4OCc4ccccc4)cc2S3(=O)=O)c(C(F)(F)F)o1	–	·	·	·	–	–
O=C(Nc1nc(-c2cc(Cl)sc2Cl)cs1)c1cccs1	–	–	–	11	–	–
COc1ccc(C2CC2/C(=N/O)c2ccccn2)cc1 (centres undefined)	?	?	108	21	–	–
SMILES	SARS PLpro yeast	AmpC inh detg	Shiga inhibitor	Cycloheximide cs	AmpC inh no detg	AMA1-RON2 inh
COc1cc(NC(=O)CSc2nc(C)cs2)cc(OC)c1	–	?	–	–	–	–
COCCN1C(=O)/C(=C/c2ccc(N3CCCC3)cc2C)SC1=S	–	–	–	–	–	–
CCOc1ccc(N(CC(=O)NCc2cccs2)S(=O)(=O)c2c(C)noc2C)cc1	–	–	–	–	–	–
Cc1cccc(NC(=O)CCc2ccc(C)o2)c1	–	–	–	18	–	–
O=C(Cc1ccc(S(=O)(=O)N2CCOCC2)s1)NC1CCCCC1	–	–	·	·	–	–[11.6 µM]
Fc1cccc(NC(=S)Nc2cccc3ccccc23)c1	–	–	–	–	–	–
CCc1ccc2[nH]c(C(=O)Nc3ccc(Br)c(C)n3)cc2c1	–	–	137	32	–	–
CCn1c2ccccc2c2cc(NC(=O)CSc3nnc(-c4cccc(C)c4)o3)ccc21	–	–	–	–	–	–
O=C(Oc1ccc(/C=N/NC(=O)c2ccccn2)cc1)c1cccc(Br)c1	–	–	59	28	–	–
Cc1ccc2nc(-c3ccc(N)cc3)sc2c1	–	–	–	29.8	–	–
